From paper PMC12820563, “FoxP3 forms a head-to-head dimer in vivo and stabilizes its multimerization on adjacent microsatellites”
Over roughly 16,000 sequences, “rpm ratio (pull-down/input)” has its median near 0.94; the highest 2% begin near 1.7. This is one part of a sample in which the highest values are shown more often than they occur.

The sequences below were run against T1, MBP-FoxP1dN (Mus musculus, UniProt P58462 326-579) (assay: PD-seq (MBP pull-down with sequencing); 20 mM Tris-HCl pH 7.5, 100 mM NaCl, 1.5 mM MgCl2, 0.4 uM protein, 0.1 uM dsDNA library, 30 min, room temperature, amylose pull-down; high values mean tight binding). Conditions: protein: recombinant; tags: His6-MBP; chain copies: 2; dsDNA, one strand shown.
T1 sequence: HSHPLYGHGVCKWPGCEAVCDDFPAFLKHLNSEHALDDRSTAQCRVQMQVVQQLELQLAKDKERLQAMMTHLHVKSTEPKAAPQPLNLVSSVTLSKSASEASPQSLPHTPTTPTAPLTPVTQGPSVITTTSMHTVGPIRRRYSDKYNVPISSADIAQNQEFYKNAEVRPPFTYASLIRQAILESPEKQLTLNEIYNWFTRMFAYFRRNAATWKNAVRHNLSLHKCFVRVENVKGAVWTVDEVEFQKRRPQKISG
How it was run: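 In Tris pH 7.5 buffer with NaCl and MgCl2, 0.4 µM His6-MBP-tagged mouse FoxP3 or FoxP1 fragment lacking the N-terminus, from E. coli, met 0.1 µM Klenow-filled double-stranded degenerate DNA library for 30 min at room temperature. Three washes on amylose resin followed capture of the complexes, then proteinase K release of DNA, PCR barcoding and Illumina sequencing. Binding is taken as pooled-replicate reads-per-million enrichment of pull-down relative to input.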

Which binding signal does the source give for “GATGATTGTTCTCCCAGCTGATGAATTCTATCTGTCGAGTAAACAAATTTTCCTAATCTTTCTGTTCAAGCGCCATCTAC” here?
The binding signal was 0.875 RPM ratio (pull-down/input).

Which binding signal does the source give for “GATGATTGTTCTCCCAGCTGATGAATTCTTCATGTCGAGTAAACAAATTTTCCTAATCTTTCTGTTCAAGCGCCATCTAC” here?
The binding signal was 0.907 RPM ratio (pull-down/input).

“GATGATTGTTCTCCCAGCTGATGAATTACATAAATCGAGTAAACAAATTTTCCTAATCTTTCTGTTCAAGCGCCATCTAC” was tested. Which binding signal did it give?
Its binding signal is 1.64 RPM ratio (pull-down/input).

Which binding signal does the source give for “GATGATTGTTCTCCCAGCTGATGAATTTTGTTGATCGAGTAAACAAATTTTCCTAATCTTTCTGTTCAAGCGCCATCTAC” here?
The binding signal was 2.8 RPM ratio (pull-down/input).

“GATGATTGTTCTCCCAGCTGATGAATTCCACAGTTCGAGTAAACAAATTTTCCTAATCTTTCTGTTCAAGCGCCATCTAC” was tested. Which binding signal did it give?
The binding signal was 0.831 RPM ratio (pull-down/input).

Which binding signal does the source give for “GATGATTGTTCTCCCAGCTGATGAATTAAAGGTCTCGAGTAAACAAATTTTCCTAATCTTTCTGTTCAAGCGCCATCTAC” here?
Its binding signal is 0.774 RPM ratio (pull-down/input).

Which binding signal does the source give for “GATGATTGTTCTCCCAGCTGATGAATTTTACTAATCGAGTAAACAAATTTTCCTAATCTTTCTGTTCAAGCGCCATCTAC” here?
Its binding signal is 1.14 RPM ratio (pull-down/input).

Which binding signal does the source give for “GATGATTGTTCTCCCAGCTGATGAATTCACGCTGTCGAGTAAACAAATTTTCCTAATCTTTCTGTTCAAGCGCCATCTAC” here?
The binding signal was 0.895 RPM ratio (pull-down/input).

With “GATGATTGTTCTCCCAGCTGATGAATTATATCTGTCGAGTAAACAAATTTTCCTAATCTTTCTGTTCAAGCGCCATCTAC” as the sequence, how does the binding signal read?
The binding signal was 1.08 RPM ratio (pull-down/input).

“GATGATTGTTCTCCCAGCTGATGAATTAAACAACTCGAGTAAACAAATTTTCCTAATCTTTCTGTTCAAGCGCCATCTAC” was tested. Which binding signal did it give?
Its binding signal is 1.84 RPM ratio (pull-down/input).

“GATGATTGTTCTCCCAGCTGATGAATTATGATGGTCGAGTAAACAAATTTTCCTAATCTTTCTGTTCAAGCGCCATCTAC” was tested. Which binding signal did it give?
Its binding signal is 1.1 RPM ratio (pull-down/input).

With “GATGATTGTTCTCCCAGCTGATGAATTGTTTGTTTCGAGTAAACAAATTTTCCTAATCTTTCTGTTCAAGCGCCATCTAC” as the sequence, how does the binding signal read?
The binding signal was 2.72 RPM ratio (pull-down/input).

How did the binding signal turn out when “GATGATTGTTCTCCCAGCTGATGAATTGTTTTACTCGAGTAAACAAATTTTCCTAATCTTTCTGTTCAAGCGCCATCTAC” was run?
The binding signal was 1.42 RPM ratio (pull-down/input).

Which binding signal does the source give for “GATGATTGTTCTCCCAGCTGATGAATTTAGTGTTTCGAGTAAACAAATTTTCCTAATCTTTCTGTTCAAGCGCCATCTAC” here?
Its binding signal is 1.15 RPM ratio (pull-down/input).

“GATGATTGTTCTCCCAGCTGATGAATTTGTAAAATCGAGTAAACAAATTTTCCTAATCTTTCTGTTCAAGCGCCATCTAC” was tested. Which binding signal did it give?
The binding signal was 1.24 RPM ratio (pull-down/input).

“GATGATTGTTCTCCCAGCTGATGAATTGATAAAATCGAGTAAACAAATTTTCCTAATCTTTCTGTTCAAGCGCCATCTAC” was tested. Which binding signal did it give?
The binding signal was 1.14 RPM ratio (pull-down/input).

How did the binding signal turn out when “GATGATTGTTCTCCCAGCTGATGAATTCCAAGGATCGAGTAAACAAATTTTCCTAATCTTTCTGTTCAAGCGCCATCTAC” was run?
Its binding signal is 0.795 RPM ratio (pull-down/input).

“GATGATTGTTCTCCCAGCTGATGAATTCAAACAATCGAGTAAACAAATTTTCCTAATCTTTCTGTTCAAGCGCCATCTAC” was tested. Which binding signal did it give?
Its binding signal is 1.81 RPM ratio (pull-down/input).

“GATGATTGTTCTCCCAGCTGATGAATTTGCTGTATCGAGTAAACAAATTTTCCTAATCTTTCTGTTCAAGCGCCATCTAC” was tested. Which binding signal did it give?
The binding signal was 1.16 RPM ratio (pull-down/input).

How did the binding signal turn out when “GATGATTGTTCTCCCAGCTGATGAATTGTTGCATTCGAGTAAACAAATTTTCCTAATCTTTCTGTTCAAGCGCCATCTAC” was run?
The binding signal was 1.87 RPM ratio (pull-down/input).

Which binding signal does the source give for “GATGATTGTTCTCCCAGCTGATGAATTTTTTACCTCGAGTAAACAAATTTTCCTAATCTTTCTGTTCAAGCGCCATCTAC” here?
The binding signal was 0.943 RPM ratio (pull-down/input).

“GATGATTGTTCTCCCAGCTGATGAATTACTCCTCTCGAGTAAACAAATTTTCCTAATCTTTCTGTTCAAGCGCCATCTAC” was tested. Which binding signal did it give?
Its binding signal is 1.05 RPM ratio (pull-down/input).

How did the binding signal turn out when “GATGATTGTTCTCCCAGCTGATGAATTTTTTGTATCGAGTAAACAAATTTTCCTAATCTTTCTGTTCAAGCGCCATCTAC” was run?
Its binding signal is 1.26 RPM ratio (pull-down/input).

For “GATGATTGTTCTCCCAGCTGATGAATTCGCCCGTTCGAGTAAACAAATTTTCCTAATCTTTCTGTTCAAGCGCCATCTAC”, which binding signal is on record?
Its binding signal is 0.826 RPM ratio (pull-down/input).
